# High-throughput results from PubChem BioAssay.
# NPR1 antag = Natriuretic polypeptide receptor (hNpr1) antagonism - Primary qHTS | Atrial natriuretic peptide receptor 1 (Homo sapiens), P16066 | HEK293 hNpr1 GloSensor cGMP, ANP-stimulated luminescence | Potency, µM (series often up to 46.3 µM), for the others: at the highest dose activity change, negative = inhibition, actives largely listed as inhibitors | 76,000 tested, 1.6% active | AID 1347048, 2019; calls by dose curve; note: % is set by controls: 0 for no effect and ±100 for the full control effect; nearly all actives have a fitted effect of over 60% in size
# Target sequence (P16066 whole entry, looked up): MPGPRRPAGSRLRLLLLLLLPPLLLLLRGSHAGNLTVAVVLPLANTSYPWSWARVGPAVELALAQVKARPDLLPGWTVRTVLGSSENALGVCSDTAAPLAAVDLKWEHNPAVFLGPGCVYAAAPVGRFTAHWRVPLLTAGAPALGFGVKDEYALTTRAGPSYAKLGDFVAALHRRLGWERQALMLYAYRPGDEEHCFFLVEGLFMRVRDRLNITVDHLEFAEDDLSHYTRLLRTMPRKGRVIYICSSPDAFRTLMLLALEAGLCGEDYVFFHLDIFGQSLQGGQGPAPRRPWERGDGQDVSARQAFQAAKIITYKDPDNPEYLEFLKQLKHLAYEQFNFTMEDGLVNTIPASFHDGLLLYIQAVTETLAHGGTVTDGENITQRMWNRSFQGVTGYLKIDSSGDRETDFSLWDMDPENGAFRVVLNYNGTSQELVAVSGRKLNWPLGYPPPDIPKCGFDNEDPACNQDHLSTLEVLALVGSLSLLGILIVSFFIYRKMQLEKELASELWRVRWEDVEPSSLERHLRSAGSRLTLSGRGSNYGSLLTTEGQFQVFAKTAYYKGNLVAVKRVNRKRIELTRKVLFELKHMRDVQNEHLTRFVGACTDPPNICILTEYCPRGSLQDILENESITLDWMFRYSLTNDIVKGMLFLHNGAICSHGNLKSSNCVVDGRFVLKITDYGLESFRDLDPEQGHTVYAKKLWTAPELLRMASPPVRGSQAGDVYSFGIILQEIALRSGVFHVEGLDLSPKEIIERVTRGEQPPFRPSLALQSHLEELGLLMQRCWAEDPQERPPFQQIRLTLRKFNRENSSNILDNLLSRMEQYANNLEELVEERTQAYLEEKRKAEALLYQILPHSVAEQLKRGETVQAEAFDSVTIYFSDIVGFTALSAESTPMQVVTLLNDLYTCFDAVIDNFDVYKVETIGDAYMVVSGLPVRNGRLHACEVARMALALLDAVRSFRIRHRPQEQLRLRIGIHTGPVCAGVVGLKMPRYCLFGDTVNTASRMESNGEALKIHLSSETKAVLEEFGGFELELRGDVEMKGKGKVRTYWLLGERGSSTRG
#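 Compound pre-incubated 30 min at room temperature on GloSensor-loaded HEK293 cells stably carrying hNpr1 and the pGS-40F cGMP biosensor. Stimulation uses hNppA at 0.1 nM final; luminescence is taken at baseline and 20 min post-agonist.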
# GPT2 inhibitor = Primary qHTS assay for inhibitors of Glutamate pyruvate transaminase 2 (GPT2); Recombinant GPT2, coupled pyruvate oxidase/HRP Amplex Red fluorescence; Alanine aminotransferase 2 (Homo sapiens), Q8TD30; Potency, µM (top dose mostly 57.7 µM), without a hit: top-dose activity change, negative = inhibition, usual class: inhibitors; 100,000 tested, 0.25% active; note: % is set by controls: 0 for no effect and ±100 for the full control effect; nearly all actives have a fitted effect of over 60% in size
#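 Inhibition is scored from Amplex Red fluorescence generated when pyruvate oxidase and HRP act on pyruvate released by GPT2. Reactions contain 10ng/uL enzyme, 250uM a-KG and 2mM L-alanine and run 30 min at room temperature.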
# HEK cytotox = Cytotoxic Profiling in HEK 293 Cell Line of Diverse Libraries Using Quantitative High-Throughput Screening; HEK 293 viability, ATP luminescence (CellTiter-Glo), 48-72 h; Potency, µM (series often up to 115 µM), inactives show top-dose activity change, negative = cytotoxicity, usual class: inhibitors; AID 1345083, 2018; 94,000 tested, 6.6% active; note: % is set by controls: 0 for no effect and ±100 for the full control effect; nearly all actives have a fitted effect of over 60% in size
#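 250 HEK 293 cells/well; compound by pintool; incubated 48 or 72 hr at 37 degree Celsius; CellTiter-Glo added, 10 min RT, luminescence imaged.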
# FLuc inh-1 = Firefly luciferase inhibition profiling of diverse chemical library using quantitative high-throughput screening | Luciferin 4-monooxygenase (Photinus pyralis), P08659 | purified P. pyralis luciferase, luminescence, biochemical | Potency, µM (doses to about 115 µM), hits mostly inhibitors | 76,000 tested, 2.5% active; note: % is set by controls: 0 for no effect and ±100 for the full control effect; nearly all actives have a fitted effect of over 65% in size
#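 FLuc 10nM, D-luciferin 10uM, ATP 10uM, Mg acetate 10mM, Tris acetate pH 7.5, Tween/BSA; cpd qHTS; enzyme added last; CCD luminescence.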
# NIH3T3 tox = Cytotoxic Profiling in NIH 3T3 Cell Line of Diverse Libraries Using Quantitative High-Throughput Screening; NIH 3T3 viability, CellTiter-Glo ATP luminescence, 48-72 h; 94,000 tested, 4.3% active; Potency, µM (top dose mostly 96.7 µM), without a hit: at the highest dose activity change, negative = cytotoxicity, actives largely listed as inhibitors; note: % is set by controls: 0 for no effect and ±100 for the full control effect; nearly all actives have a fitted effect of over 55% in size
#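 ATP-dependent luminescence (CellTiter-Glo) served as the viability signal for NIH 3T3 cells treated with compound for 48 or 72 hr at 37 °C.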
# FLuc SDR -ATP = Firefly luciferase (FLuc-C-HiBiT) SDR gain of signal screen - without ATP | shares compounds with FLuc inh-1 | Purified FLuc-C-HiBiT, Nano-Glo HiBiT luminescence, no ATP | Potency, µM (titrated, usually from 32.7 µM), inactives show at the top dose activation (signal gain), hits mostly activators | 1,300 tested, 7.8% active | AID 1963318, 2024; note: nearly all actives have a fitted effect of over 55% in size
# FLuc SDR ATP = Firefly luciferase (FLuc-C-HiBiT) SDR gain of signal screen - plus ATP. shares compounds with FLuc inh-1. purified FLuc-C-HiBiT + ATP, HiBiT complementation luminescence. Potency, µM (highest dose often 32.7 µM), for inactives: at the top dose activation (gain of signal), actives largely listed as activators. 1,300 tested, 8.7% active;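 note: signal reports ligand binding via conformational change of the enzyme rather than luciferase catalysis; % of control where 0% means no effect; nearly all actives have a fitted effect of over 55% in size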
# FLuc inh-2 = Firefly luciferase (FLuc-C-HiBiT) enzymatic inhibition screen - Functional assay. 1,300 tested, 42% active. shares compounds with FLuc inh-1. Potency, µM (doses to about 32.7 µM), inactives show at the top dose activity change, negative = inhibition, hits mostly inhibitors. AID 1963320, 2024. purified FLuc-C-HiBiT enzyme, luciferin luminescence; note: % is set by controls: 0 for no effect and ±100 for the full control effect; nearly all actives have a fitted effect of over 70% in size
# An asterisk follows results filed as active; i = inactive; ? = inconclusive; nt = no result given; [ ] = dose if it differs, or a comment. Sampled rows, rich in hits. Any-hit rate of the full collection: about 10%. Unless noted, calls come from the whole dose curve; as a rule, active = well fitted curve in the direction sought with a large enough effect; inconclusive = small, poorly fitted or top-dose-only effect, or another doubt; inactive = no such curve, though single readings can be large; an effect the other way counts as inactive or inconclusive. Potency is the fitted concentration of half-maximal effect.
SMILES,NPR1 antag,GPT2 inhibitor,HEK cytotox,FLuc inh-1,NIH3T3 tox,FLuc SDR -ATP,FLuc SDR ATP,FLuc inh-2
CC(=O)Nc1ccc(NC(=O)c2cc(-c3ccc4c(c3)OCCO4)on2)cc1,nt,nt,nt,nt,nt,?,?,0.62µM*
O=C1c2c(nc(COc3ccc(F)cc3)n2Cc2ccccc2)NCCN1CCOc1ccccc1,?,0%,?,i,?,nt,nt,nt
CC(C)Oc1ccc(C(=O)Nc2nnc3n2CCS3)cc1,nt,nt,nt,nt,nt,28%,?,?
N#Cc1ccc(-c2c(-c3ccccc3)ncn2CCNc2cccnc2)cc1,-28%,?,-22%,i,-12%,nt,nt,nt
CN1CCC(NC(=O)C(C)(C)Oc2nn(Cc3ncccn3)c3ccccc23)CC1,nt,nt,nt,nt,nt,14%[49.3 µM],11%[49.3 µM],0%[49.3 µM]
Cc1ccc(-c2cccc(COc3cnc4c(ccn4CC(=O)O)c3)c2)c(C)c1,nt,nt,nt,nt,nt,14%[49.3 µM],7%[49.3 µM],-13%[49.3 µM]
Cc1ccc(NC(=O)c2ccc3c(c2)N(C)C2CCCN2C3=O)cc1F (centres undefined),?,i,?,1.3µM*,-15%,15%,4.4µM*,8.8µM*
COc1ccccc1-c1cccc(CN2CCC(N[S+](=O)([O-])c3cccs3)CC2)c1,nt,3%,?,nt,?,nt,nt,nt
Cc1ccc(-c2cc3c(=O)n(CCNC(=O)C4CCCCC4)ccn3n2)c(C)c1,?,-18%,?,2µM*,?,?,?,2.5µM*
COc1ccc(-c2nc(C)c(CCNC(=O)c3c(F)cccc3F)s2)cc1,nt,nt,nt,nt,nt,17%,15%,-20%
COCCN1CCNc2cc(-c3cccc(OC)c3)ncc2C1,nt,nt,nt,nt,nt,?,14%[49.3 µM],20µM*
CC(C)CC(=O)N1CCOCC12CCN(Cc1cccc(C#N)c1)CC2,-1%[70.6 µM],i,?,i,-12%[138 µM],nt,nt,nt
O=C(NCc1ccc(Cl)cc1)C1CCN(C(=O)c2ncn3c2COC(c2ccccc2)C3)CC1 (centres undefined),-23%,?,-17%,8.9µM*,-7%,14%,?,3.9µM*
Cc1cnc(CCNC(=O)Nc2ccc3c(c2)OCCO3)n1Cc1ccc(F)cc1,-29%,2%,40µM*,14µM*,-19%,19%,15%,?
O=S(=O)(c1ccc2c(c1)CCC2)N1CCC(Cc2nc(-c3ccncc3)n[nH]2)C1 (centres undefined),-22%,-5%,?,i,?,nt,nt,nt
CN1CCN(c2cc(=O)c3ccnc(NCc4ccccc4)c3o2)CC1,4%[70.6 µM],-2%[88.5 µM],i,i,?,nt,nt,nt
CN(C)c1ccc(CN2CCn3c(nnc3C3CCNCC3)C2)cc1,nt,i,i,nt,i,nt,nt,nt
